Results published in PubChem BioAssay AID1159580 (chemical genetic matrix, 2015).
The campaign covered roughly 5,500 compounds. About 2,000 (36%) were called active. Inconclusive results (about 18%) are left out. Rule as the data show it: active = normalized growth mostly below about 0.91 (no sharp cut-off); inconclusive = no clear call, values can overlap the other calls; inactive = mostly above about 0.92. The list shows a part of the results.

Experiment: chemical genetic growth profiling, strain panel (AID 1159580);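 also: tested at 20 µM; growth read once vehicle control cultures reached saturation at 30 °C; 1 = growth at the plate median or of vehicle wells; lower values mean less growth of the strain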
Settings: growth OD

Measured: normalized growth

O=C(O[C@@H]1Cc2c(O)cc(O)cc2O[C@@H]1c1cc(O)c(=O)c2c(O)c(O)cc([C@H]3Oc4cc(O)cc(O)c4C[C@H]3O)c2c1)c1cc(O)c(O)c(O)c1
inactive: S. cerevisiae deletion strains, locus YJR066W, strain TOR1, hits give low values 0.969 | S. cerevisiae deletion strains, locus YKL009W, strain mrt4, hits give low values 1.05 | S. cerevisiae deletion strains, locus YKL068W, hits give low values 1.04 | S. cerevisiae deletion strains, locus YKL085W, strain MDH1 (second series), hits give low values 1.03 | S. cerevisiae deletion strains, locus YKL085W, strain MDH1, hits give low values 1.03 | S. cerevisiae deletion strains, locus YKR026C, strain gcn3, hits give low values 0.988 | S. cerevisiae deletion strains, locus YKR091W, strain srl3, hits give low values 0.944 | S. cerevisiae deletion strains, locus YLR102C, strain apc9, hits give low values 1.02 | S. cerevisiae deletion strains, locus YLR113W, strain HOG1, hits give low values 1.11 | S. cerevisiae deletion strains, locus YML032C, strain rad52, hits give low values 0.968 | S. cerevisiae deletion strains, locus YML124C, strain tub3, hits give low values 0.949 | S. cerevisiae deletion strains, locus YMR078C, strain ctf18, hits give low values 1.01 | S. cerevisiae deletion strains, locus YMR125W, strain sto1, hits give low values 1.04 | S. cerevisiae deletion strains, locus YNL183C, strain NPR1, hits give low values 0.963 | S. cerevisiae deletion strains, locus YNL250W, strain rad50, hits give low values 1.05 | S. cerevisiae deletion strains, locus YNL271C, strain bni1, hits give low values 1 | S. cerevisiae deletion strains, locus YNL298W, strain CLA4, hits give low values 0.998 | S. cerevisiae deletion strains, locus YNL307C, strain MCK1, hits give low values 1.01 | S. cerevisiae deletion strains, locus YNL322C, strain KRE1 (second series), hits give low values 0.941 | S. cerevisiae deletion strains, locus YNR049C, strain mso1, hits give low values 0.945 | S. cerevisiae deletion strains, locus YOL012C, strain htz1 0.255 | S. cerevisiae deletion strains, locus YOR136W, strain idh2, hits give low values 0.929 | S. cerevisiae deletion strains, locus YOR144C, strain elg1, hits give low values 0.943 | S. cerevisiae deletion strains, locus YOR231W, strain MKK1, hits give low values 1.02 | S. cerevisiae deletion strains, locus YOR316C, strain cot1, hits give low values 1.02 | S. cerevisiae deletion strains, locus YPL256C, strain CLN2, hits give low values 1.06 | S. cerevisiae deletion strains, locus YPR119W, strain clb2, hits give low values 1.02 | S. cerevisiae deletion strains, locus YPR141C, strain kar3, hits give low values 1.03 | S. cerevisiae deletion strains, locus YPR163C, strain tif3, hits give low values 0.974
active: S. cerevisiae deletion strains, locus YKL160W, strain elf1, hits give low values 0.709 | S. cerevisiae deletion strains, locus YKL190W, strain CNB1, hits give low values 0.211 | S. cerevisiae deletion strains, locus YKR001C, strain vps1, hits give low values 0.809 | S. cerevisiae deletion strains, locus YLL001W, strain dnm1, hits give low values 0.658 | S. cerevisiae deletion strains, locus YLL026W, hits give low values 0.719 | S. cerevisiae deletion strains, locus YLL041C, strain sdh2, hits give low values 0.79 | S. cerevisiae deletion strains, locus YLR027C, strain aat2, hits give low values 0.495 | S. cerevisiae deletion strains, locus YLR039C, strain RIC1, hits give low values 0.271 | S. cerevisiae deletion strains, locus YLR058C, strain SHM2, hits give low values 0.219 | S. cerevisiae deletion strains, locus YLR221C, strain rsa3, hits give low values 0.699 | S. cerevisiae deletion strains, locus YLR258W, strain gsy2, hits give low values 0.638 | S. cerevisiae deletion strains, locus YLR262C, strain YPT6 (second series), hits give low values 0.524 | S. cerevisiae deletion strains, locus YLR262C, strain YPT6, hits give low values 0.552 | S. cerevisiae deletion strains, locus YLR268W, strain sec22, hits give low values 0.644 | S. cerevisiae deletion strains, locus YLR320W, strain mms22, hits give low values 0.635 | S. cerevisiae deletion strains, locus YLR330W, strain CHS5, hits give low values 0.791 | S. cerevisiae deletion strains, locus YLR342W, strain FKS1, hits give low values 0.423 | S. cerevisiae deletion strains, locus YLR357W, strain rsc2, hits give low values 0.624 | S. cerevisiae deletion strains, locus YLR370C, strain arc18, hits give low values 0.593 | S. cerevisiae deletion strains, locus YLR371W, strain rom2, hits give low values 0.661 | S. cerevisiae deletion strains, locus YLR384C, strain iki3, hits give low values 0.784 | S. cerevisiae deletion strains, locus YLR418C, strain cdc73, hits give low values 0.505 | S. cerevisiae deletion strains, locus YML016C, strain PPZ1, hits give low values 0.111 | S. cerevisiae deletion strains, locus YML120C, strain ndi1, hits give low values 0.727 | S. cerevisiae deletion strains, locus YMR058W, strain fet3, hits give low values 0.0992 | S. cerevisiae deletion strains, locus YMR129W, hits give low values 0.789 | S. cerevisiae deletion strains, locus YMR205C, strain PFK2, hits give low values 0.416 | S. cerevisiae deletion strains, locus YMR223W, strain ubp8, hits give low values 0.844 | S. cerevisiae deletion strains, locus YMR231W, strain pep5, hits give low values 0.229 | S. cerevisiae deletion strains, locus YMR263W, strain SAP30, hits give low values 0.743 | S. cerevisiae deletion strains, locus YMR307W, strain GAS1, hits give low values 0.426 | S. cerevisiae deletion strains, locus YNL067W, strain RPL9B, hits give low values 0.547 | S. cerevisiae deletion strains, locus YNL071W, strain lat1, hits give low values 0.747 | S. cerevisiae deletion strains, locus YNL209W, strain ssb2, hits give low values 0.141 | S. cerevisiae deletion strains, locus YNL233W, strain BNI4, hits give low values 0.623 | S. cerevisiae deletion strains, locus YNL248C, strain rpa49, hits give low values 0.862 | S. cerevisiae deletion strains, locus YNL322C, strain KRE1, hits give low values 0.243 | S. cerevisiae deletion strains, locus YNR052C, strain pop2, hits give low values 0.754 | S. cerevisiae deletion strains, locus YOL147C, strain pex11, hits give low values 0.862 | S. cerevisiae deletion strains, locus YOR001W, strain rrp6, hits give low values 0.736 | S. cerevisiae deletion strains, locus YOR061W, strain CKA2, hits give low values 0.441 | S. cerevisiae deletion strains, locus YOR069W, strain VPS5, hits give low values 0.503 | S. cerevisiae deletion strains, locus YOR070C, strain gyp1, hits give low values 0.569 | S. cerevisiae deletion strains, locus YOR080W, strain dia2, hits give low values 0.253 | S. cerevisiae deletion strains, locus YOR083W, strain WHI5, hits give low values 0.541 | S. cerevisiae deletion strains, locus YOR106W, strain vam3, hits give low values 0.143 | S. cerevisiae deletion strains, locus YOR184W, strain ser1, hits give low values 0.649 | S. cerevisiae deletion strains, locus YOR265W, strain rbl2, hits give low values 0.699 | S. cerevisiae deletion strains, locus YOR270C, strain vph1, hits give low values 0.255 | S. cerevisiae deletion strains, locus YOR290C, strain snf2, hits give low values 0.487 | S. cerevisiae deletion strains, locus YPL051W, strain arl3, hits give low values 0.279 | S. cerevisiae deletion strains, locus YPL078C, strain atp4, hits give low values 0.731 | S. cerevisiae deletion strains, locus YPL106C, strain sse1, hits give low values 0.66 | S. cerevisiae deletion strains, locus YPL240C, strain hsp82, hits give low values 0.779 | S. cerevisiae deletion strains, locus YPL241C, strain CIN2, hits give low values 0.509 | S. cerevisiae deletion strains, locus YPR167C, strain met16, hits give low values 0.918 | S. cerevisiae deletion strains, strain wtn01, hits give low values 0.679 | S. cerevisiae strains, strain wild type, hits give low values 0.0985
